# PubChem BioAssay (NCI)
# The panel holds about 83,000 compounds, 20% with a hit somewhere; the sample as a whole holds those more often.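 Cells were grown in 96-well plates and exposed to the test compound at a single concentration for 48 hours; results are reported as percent growth, with values below 10 considered active.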 Active and inactive are the calls of the source.
# System: UO-31 renal
# Assay: NCI-60 one-dose screen, 48 h (100 = growth as untreated, 0 = no growth, -100 = all killed)
# Settings: 10 µM unless noted
row,SMILES,growth
1,COc1cc(Cn2c(SCC(=O)Nc3cc(OC)c(OC)c(OC)c3)nc3ccccc3c2=O)cc(OC)c1OC,80.4% (inactive)
2,c1ccc(CCn2nnc3c(Nc4ccc(N5CCOCC5)cc4)ncnc32)cc1,87.1% (inactive)
3,CCCC1OC(c2ccc(C(C)C)cc2)OCC1CC (centres undefined),101% (inactive)
4,Oc1ccc(N=Cc2ccccc2)cc1,77.5% (inactive)
5,COc1cccc(NC(=O)c2sc3nc4c(cc3c2N)CCCC4)c1,40% (inactive)
6,Cn1cc(C=O)c2ccccc21,60.6% (inactive)
7,O=C1CCCCN1CCCCC#Cc1ccccc1C#Cc1ccc([N+](=O)[O-])cc1,7.05% (active)
8,O=C(c1ccncc1)N1N=C(c2ccc(Cl)cc2)CC1c1c[nH]c2ccccc12 (centres undefined),45.2% (inactive)
9,Cc1cc2c(c(=O)o1)C(c1ccc(OC(=O)N3CCOCC3)cc1)C(C#N)=C(N)O2 (centres undefined),90.2% (inactive)
